Hits are enriched below; roughly 4.6% of the tested compounds scored in any of these assays.
D1 agonist = human D1 receptor agonism; 360,000 compounds, 1% hits; activation, % at 2 µM; P21728; HEK293 T-REx D1 cells, calcium flux, agonist mode; AID 504660; further: 0% is about no effect
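Agonism was scored from calcium flux recorded over 180 s (1 read/s) after pintool compound addition, following a 10-cycle baseline. Cells were inducible force-coupled HEK293 TREx D1, plated overnight at 30 C and loaded with no-wash calcium dye.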
TRHR enhancer-1 = TRH receptor (human) allosteric enhancement | P34981 | TRHR cells, fluo-8 calcium fluorescence, EC20 TRH enhancement | enhancement, % at 2 µM | 360,000 compounds, 0.66% hits | AID 493056; in the data active means enhancement above about 30%; further: 0% is about no effect
Target sequence (P34981 whole entry, looked up): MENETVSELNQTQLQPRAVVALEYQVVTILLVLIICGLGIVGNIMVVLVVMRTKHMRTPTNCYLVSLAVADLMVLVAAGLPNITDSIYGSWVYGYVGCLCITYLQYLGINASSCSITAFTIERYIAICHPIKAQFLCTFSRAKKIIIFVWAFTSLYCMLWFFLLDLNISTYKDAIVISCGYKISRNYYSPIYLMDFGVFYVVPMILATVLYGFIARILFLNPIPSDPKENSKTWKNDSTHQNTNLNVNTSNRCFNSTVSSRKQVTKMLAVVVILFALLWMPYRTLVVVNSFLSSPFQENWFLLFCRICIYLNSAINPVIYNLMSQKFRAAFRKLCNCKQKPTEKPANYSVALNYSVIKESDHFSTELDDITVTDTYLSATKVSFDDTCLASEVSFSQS
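TRHR-expressing cells loaded with fluo-8 calcium dye were read kinetically (ex 480/em 530) during compound addition, then stimulated with an EC20 of TRH (10 nM final). Enhancement of the Gq-mediated intracellular calcium response was scored.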
D1 antagonist = human D1 dopamine receptor antagonism; P21728; HEK293 TREx D1 cells, calcium flux, dopamine EC80; active compounds read low; activity change, negative = inhibition, % at 10 µM; 360,000 compounds, 3.2% hits; AID 504652; in the data active means activity change below about -30%; further: on the % scale 0 is the no-effect control and ±100 the full control effect
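Allosteric or orthosteric antagonism assessed as attenuation of the calcium response to EC80 dopamine, added 180 s after compound, in induced HEK293 Trex D1 cells loaded with no-wash calcium dye.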
TRHR agonist-1 = activates the human TRH receptor; P34981; TRHR cells, calcium flux fluo-8, FDSS agonist mode; activation, % at 2 µM; 360,000 compounds, 0.18% hits; AID 493084; further: 0% is about no effect
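TRHR-expressing cells, plated overnight in medium with 10% serum, were loaded with fluo-8 calcium dye at room temperature. After a 10 s baseline, library compound was pin-added and calcium release was recorded kinetically (ex 480/em 530) as agonist response.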
D1 potentiator = potentiators of human D1 dopamine receptor | HEK293 TREx D1 cells, calcium flux, dopamine EC20 potentiation | 360,000 compounds, 0.036% hits | AID 504651 | potentiation, % at 10 µM | P21728; in the data active means potentiation above about 30%; further: 0% is about no effect
TRHR enhancer-2 = human TRH receptor allosteric enhancement confirmation. shares compounds with TRHR enhancer-1. TRH receptor cell assay, enhancer confirmation qHTS. activity change, negative = inhibition, % at 46.1 µM. 970 tested, under 10 active; active means well fitted curve in the direction sought with a large enough effect; an effect the other way counts as inactive or inconclusive;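 further: compound effect scored on response to added TRH at EC20 of 10 nM; 0% is about no effect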
TRHR agonist-2 = confirmation of human TRH receptor agonists | 970 compounds, 8% hits | shares compounds with TRHR enhancer-1 | Potency, µM (titrated, usually from 46.1 µM), for the others: at the top dose activation, most hits filed as activators | AID 493078 | TRHR-expressing cells, agonist activation read-out; active means well fitted curve in the direction sought with a large enough effect; an effect the other way counts as inactive or inconclusive; further: potency means the concentration at half of the fitted maximal effect; 0% is about no effect; nearly all actives have a fitted effect of over 75% in size
* = called active by the depositor; ? = inconclusive; . = not tested or not shown. Unless noted, no stated cut-off is given here; in the data, active means activation above about 30%; inactive means the rest.

SMILES | D1 agonist | TRHR enhancer-1 | D1 antagonist | TRHR agonist-1 | D1 potentiator | others
CN1CCN(c2ccc([N+](=O)[O-])cc2Cl)CC1 | 3.1 | -2.3 | -12.7 | 0.4 | -2.6
CCCCC12CN3CC(C)(CN(C1)C3c1ccccn1)C2=O (stereo not given) | -3.0 | 0.9 | -12.6 | -0.1 | 1.1
Cc1ccccc1OCC(=O)N1CCN(CCc2ccccn2)CC1 | -1.4 | 0.5 | 4.4 | -0.7 | 1.2
Cc1cc(-n2c(/C=C/c3cccs3)nc3ccccc3c2=O)ccc1Br | -0.2 | 0.6 | -31.8* | -0.3 | -0.9
Cc1cccc(-n2c(/C=C/c3c[nH]c4ccccc34)nc3ccccc3c2=O)c1 | 8.0 | -9.1 | -5.7 | 2.3 | 3.0
CC1CN=C(Nc2ccc(F)c(Cl)c2)S1 (stereo not given) | 14.9 | -1.2 | -32.8* | 0.9 | -3.4
C=Cc1ccc(Cn2c(C)c(CNCCc3cc(OC)ccc3OC)c(C(=O)O)c2C)cc1 | -2.3 | -10.2 | 14.8 | 0.4 | -0.4
COC(=O)[C@@]1(Cc2ccc(F)cc2)[C@H]2c3cc(C(=O)N(C)C)[nH]c3C[C@H]2CN1C(=O)c1ccccc1 | 2.9 | 3.5 | -32.7* | 1.6 | -0.1
COC(=O)C1=C(c2cccc(C#N)c2)C[C@@H]2CC[C@H]1N2C(=O)NC1CC1 | 1.0 | -0.9 | . | 0.2 | -0.3
Cc1[nH]c2ccccc2c1CCCNC1CCCCC1 | 36.8* | -3.2 | -1.8 | 2.1 | -3.3
O=C(/C=C/c1c[nH]c2ccccc12)c1c(O)n(CCc2ccccc2)c(=O)[nH]c1=O | 383.1* | 46.6* | 51.2 | 39.8* | 39.0*
CN1C(=O)COc2c(C(=O)NC3CN4CCC3CC4)cc(Cl)cc21 (stereo not given) | -1.3 | 2.2 | 3.7 | 0.0 | -1.4
O=c1[nH]c2ccccc2c(=O)n1-c1ccc(Cl)c(Cl)c1 | -1.0 | 0.5 | -0.9 | -0.6 | -1.7
COc1ccc(-n2c(-c3ccccc3Br)nc3ccccc3c2=O)cc1 | -0.5 | 47.8* | -16.9 | 0.4 | 3.3 | TRHR enhancer-2=-6.7;TRHR agonist-2=1.8%
CCC(=NCCc1c[nH]c2ccccc12)c1c(O)n(C)c(=O)n(C)c1=O | 10.5 | -1.6 | -30.9* | -0.3 | -4.5
CCOc1ccc(-n2c(O)c(C=Nc3ccc(N(CC)CC)cc3)c(=O)[nH]c2=O)cc1 | 17.1 | 1.7 | 0.8 | 22.2 | -3.6
CC(C)Cc1nnc(NC(=O)CCC(=O)N2CCN(CCOC(c3ccccc3)c3ccccc3)CC2)s1 | 6.0 | -0.4 | -32.0* | 0.2 | -3.6
Cc1cc(-n2c(/C=C/c3ccc(Br)s3)nc3ccccc3c2=O)ccc1Br | -3.8 | -6.3 | 11.6 | 0.1 | -2.0
CC(C)CCn1c(N)c(C(=O)OCC2CCCO2)c2nc3ccccc3nc21 (stereo not given) | -0.5 | -5.1 | -36.0* | 0.0 | -3.0
COC(=O)C1=C(c2ccc(OC)c(OC)c2)C[C@@H]2CC[C@H]1N2C(=O)NC1CC1 | 0.6 | -0.6 | . | 0.1 | 1.1
Cc1ccccc1N1C(=O)/C(=C/c2ccco2)C(=O)NC1=S | 0.3 | 4.6 | -16.5 | 0.0 | -3.0
Cc1ccc(-n2c(/C=C/c3ccccc3)nc3ccccc3c2=O)cc1C | -0.2 | -5.9 | 40.8 | 0.0 | -1.7
CC/C(CC(c1ccccc1)c1c(O)c2ccccc2oc1=O)=N\NC(N)=S (stereo not given) | 3.7 | 9.1 | -32.2* | 0.1 | -12.2
CCC(=NCCOc1ccc(Cl)cc1)c1c(O)n(C)c(=O)n(C)c1=O | 7.8 | -1.7 | -41.8* | 0.5 | -8.7
O=S1(=O)N(Cc2ccccc2Cl)CCCN1Cc1ccccc1Cl | 19.0 | 2.6 | -2.8 | 1.6 | 3.4
SMILES | D1 agonist | TRHR enhancer-1 | D1 antagonist | TRHR agonist-1 | D1 potentiator | others
Cc1ccc(C)c(CN2C(=O)c3ccccc3Sc3ccc(C(=O)N4CCC5(CC4)OCCO5)cc32)c1 | 1.1 | 11.6 | 38.6 | 0.1 | 0.4
CCC(=O)c1cn(Cc2ccccc2)c2ccccc12 | 1.7 | -4.4 | 2.0 | -1.0 | -6.9
Fc1ccc(NC2=NCCS2)cc1Cl | -0.7 | -3.0 | -0.3 | 0.0 | -2.4
Cc1ccc(NC(=O)CN2C(=O)CN=C(c3ccccc3)c3ccccc32)cc1 | 2.3 | -1.7 | 5.0 | 0.5 | 1.8
CCCCc1nc2ccccc2c(=O)n1-c1cccc(OC)c1 | 5.9 | 4.4 | 4.9 | -0.7 | -1.6
CN1CCN(c2ccc(N)cc2)CC1 | 1.4 | 88.6* | . | 0.5 | -0.1 | TRHR enhancer-2=1.8;TRHR agonist-2=-0.3%
O=C(CN1C(=O)CN=C(c2ccccc2)c2ccccc21)Nc1cccc(C(F)(F)F)c1 | 6.1 | -0.4 | -14.3 | 0.9 | 8.2
COc1ccc(OC)c(NC(=O)Cn2cc(C(=O)c3ccccc3F)c3ccccc32)c1 | 3.4 | 3.1 | -32.9* | -0.5 | -3.9
O=C(Nc1cccc(Cl)c1)OC1CN2CCC1CC2 (stereo not given) | 22.4 | -5.8 | -38.3* | 3.3 | -5.4
CN1C(=O)NC(=O)C2(Cc3ccccc3N3CCOCC32)C1=O (stereo not given) | 4.3 | 14.0 | -32.1* | 0.2 | -5.8
COc1cc(OC)cc(C(=O)Nc2ccc(Cl)cc2C(=O)c2ccccc2Cl)c1 | 0.8 | 4.3 | -6.5 | -0.4 | 0.3
Cc1ccccc1-c1nc(CS(=O)CC(=O)N2CCC3(CC2)OCCO3)c(C)o1 (stereo not given) | 7.6 | 41.6* | 6.7 | -0.7 | -0.1 | TRHR enhancer-2=-4.1;TRHR agonist-2=-0.6%
OC(CN1CC=C(c2ccccc2)CC1)c1ccccc1 (stereo not given) | 3.8 | 35.1* | -10.5 | 0.7 | -2.5
COc1ccc(-n2c(O)c(/C=C/C=Nc3ccccc3)c(=O)[nH]c2=O)cc1 | 91.2* | -0.7 | 4.8 | 29.6 | -3.1
NC(=O)c1ccc(N=Cc2c(O)n(Cc3ccco3)c(=O)[nH]c2=O)cc1 | 3.7 | -9.1 | 4.3 | 0.6 | -0.7
O=c1[nH]c(=O)n(-c2ccccc2)c(O)c1/C=C/C=Nc1ccccc1 | 21.2 | 2.6 | -3.4 | 15.5 | -2.9
O=C1CC(c2ccc(F)cc2)c2c(c3ccccc3oc2=O)O1 (stereo not given) | -0.4 | 1.1 | -13.3 | 0.8 | -0.7
O=c1c2ccccc2nc(/C=C\c2ccc(F)cc2)n1-c1ccccc1F | 3.0 | -0.5 | -23.8 | 0.0 | -1.0
C=CCn1c(O)c(/C=C/C=Nc2ccccc2)c(=O)[nH]c1=O | 16.4 | 1.3 | -3.3 | 9.9 | -3.1
C=CCn1c(=O)/c(=C\c2ccccn2)s/c1=C(/C#N)C(=O)NCC1CCCO1 (stereo not given) | 150.8* | -9.5 | -27.6 | 46.3* | -5.2 | TRHR enhancer-2=-0.8;TRHR agonist-2=?

Bioassay records deposited in PubChem by National Center for Advancing Translational Sciences (NCATS).
